About 1,200 (3.2%) of roughly 38,000 compounds showed an effect of 50% or more. The median lay at about -58%. The sample holds strong results, similar compounds and a random draw of the others, so the mix is not that of the screen.

The subject of the test is Plasmodium falciparum. The test can be described thus: Calibr Malaria Delayed Death Assay SOP. It is filed as functional, organism-based. Details: scale not given: in the data most compounds retested in dose-response had high values. The following applies: concentration 4.99e-06 (unit not given; other assays of the set use mol/L).
As for `Cc1csc(C2CCCCN2C(=O)c2cc(C(C)C)[nH]n2)n1` (configuration not stated), the “Percent Effect” value was determined as 75.22%.

For the compound `CCC(=O)N1CCC2(CC1)C(=O)N(C)CCN2Cc1csc(C)n1.O=C(O)C(F)(F)F`, the “Percent Effect” value is on record as -46.93%. For `Cc1nc(NC2CCS(=O)(=O)CC2)cc(C2CCCNC2)n1` (configuration not stated), the “Percent Effect” value was -36.14%.

Take `CN1CCN(Cc2ccccc2CNC(=O)c2ccc(Br)cc2F)CC1`: the “Percent Effect” value is 47.71%.

With `Cc1c(CN2C[C@H](O)[C@@H](N3CCOCC3)C2)[nH]c2ccc(F)cc12`, the “Percent Effect” value is listed as -95.14%. Take `Cc1nn(C)c(Cl)c1C1CCCN1C(=O)c1cccn1C` (configuration not stated): the “Percent Effect” value is listed as -34.06%. On to `CNc1cc(C)nc(-c2cc(NC3CCNCC3)nc3[nH]ccc23)n1`, for which the “Percent Effect” value is reported as -52.32%.

Consider `CN1CCC/C1=N\S(=O)(=O)c1ccc(NC(=O)c2ccsc2)cc1`, for which the “Percent Effect” value is given as -6.415%. As to `CC(C)C(C)N(C(=O)Cn1nc2n(c1=O)CCCCC2)C1CC1` (configuration not stated), the “Percent Effect” value was -123.2%. For `CCN(CC)C(CNS(=O)(=O)NCc1ccccc1)c1ccco1` (configuration not stated) the value was 65.52%; for `O[C@H]1[C@H](n2cc(-c3cccnc3)nn2)c2ccccc2C12CCNCC2`, -21.88%. Turning to `CNC(=O)c1cc2c(nc1NCC1CC1)CCN(c1ncccn1)CC2`, the “Percent Effect” value was -64.19%. For `Cc1ccc(C)c(CSc2nnc([C@@H](N)C(C)C)o2)c1.Cl` the value was -98.07%.

Turning to `Cc1ncc(CN2CCCC2)c2cc(C(=O)c3ccc(Br)cc3)oc12.Cl`, the “Percent Effect” value was found to be 66.17%. Consider `CN1CCN(S(=O)(=O)NCC2COc3ccccc3C2)CC1` (configuration not stated), for which the “Percent Effect” value is recorded as -15.69%. Regarding `CCc1c(C)sc2ncnc(N3CCN(C4CCOCC4)CC3)c12`, the “Percent Effect” value is 31.3%. For `CC(C)C1CCC(N2CCN(CCCS(C)(=O)=O)CC2)CC1` (configuration not stated) the value was 11.68%; for `CCN1CCN(C2CCN(Cc3ncc(C(C)(C)C)o3)CC2)C1=O`, 51.71%; for `COCc1n[nH]/c(=N/C(=O)COc2cnc(C)cc2O)s1`, -11.35%. In the case of `COc1ccc(CNC(=O)c2ccc(Cl)cc2F)cc1C(=O)O`, the “Percent Effect” value was -124.3%. Take `CN(C)CC(C)(O)CNC(=O)Nc1sc2ccccc2c1Cl` (configuration not stated): the “Percent Effect” value worked out at 61%. In the case of `CC1CN(C)c2ccccc2CN1C(=O)c1cc(C#N)cn1C` (configuration not stated), the “Percent Effect” value is reported as -35.84%.

For the compound `CC(C)Nc1ncnc2c1CCN(C(=O)NCc1cccc(F)c1)CC2`, the “Percent Effect” value is -3.86%.

As to `C[C@]1(O)CN(CC(=O)N2CCCC2)CC[C@@H]1Oc1cccc(F)c1`, the “Percent Effect” value was 21.38%.

`Cc1c(CN2CCCCC2)c(O)n(CCCO)c(=O)c1C#N`: the “Percent Effect” value is -126.8%. Turning to `CCN1CCN(Cc2c(C3CCCC3)[nH]c3ncccc23)CC1`, the “Percent Effect” value is given as -34.79%. As for `Cc1ccc(N2N=C(C(=O)O)S(=O)(=O)c3cccnc32)cc1`, the “Percent Effect” value was -91.48%. For `CCc1c(C)sc2c1c(N)nc(=O)n2CCCN(C)C` the value was -156.5%; for `Cc1nccn1-c1ccc(C(C)NCCC(C)C)cc1` (configuration not stated), 48.4%; for `Cc1ccc2nc(CN3CCN(C4CCCC4)C(=O)C3)cc(O)c2c1`, -147.5%. For the compound `OCc1cccc(CNCc2cccc3c2OCCO3)c1`, the “Percent Effect” value is on record as 41.91%. As for `O=C1CCCCCN1CCC(=O)N1CCCC(c2ccn[nH]2)C1` (configuration not stated), the “Percent Effect” value is given as -59.24%.

Consider `CC(O)CNCc1ccccc1C(F)(F)F.Cl` (configuration not stated), for which the “Percent Effect” value is on record as -50.42%. For `COc1ccc(C[C@H]2CN(C(=O)c3ccncc3)CC[C@@H]2OC)cc1.O=C(O)C(F)(F)F` the value was -34.29%; for `CN(Cc1ccncn1)C(=O)C1(Oc2ccc(Cl)cc2)CCNCC1`, -76.49%; for `O=C1CC(c2ccc(C(=O)O)cc2)c2c(sc3c2CCCC3)N1` (configuration not stated), -5.696%. For `Cc1ccccc1CNCC(O)c1ccc(OC(C)C)cc1` (configuration not stated), the “Percent Effect” value is 92.11%. Take `CC(O)CN1CCC(CN(C)CCC(=O)NC2CCCC2)CC1` (configuration not stated): the “Percent Effect” value was -87.19%. As to `COc1ccc(NC(=O)Nc2cnc(N3CCN(C)CC3)nc2)cc1Cl`, the “Percent Effect” value came out at 87.5%.

For the compound `CC(=O)CSc1nnc2n1N=CN(c1cccc(Cl)c1)C2`, the “Percent Effect” value is -35.13%. Turning to `CCS(=O)(=O)c1cccc(C(=O)Nc2cccc3c2C(=O)N(C)C3=O)c1`, the “Percent Effect” value is reported as -74.2%. For `CN1CCC2(CC1)C(=O)N(C)c1ccc(F)cc12.Cl` the value was -104.9%; for `CN(C)C(=O)CCc1cncc(C2CCCN2Cc2ccccn2)n1` (configuration not stated), -28.93%; for `COc1ccc(NC(=O)Cn2nc(C)c(C(C)=O)c2C)cc1`, 89.56%.

For `CN(C)CCN1CCN(C)c2nc(-c3ccccc3)ncc2C1=O`, the “Percent Effect” value is given as -20.71%. With `Cc1ccc(N2CCN(C(=O)CCc3ccc(O)cc3)CC2=O)cc1`, the “Percent Effect” value is -38.56%. As to `CC(NC(=O)CSCC(N)=O)c1ccc(Oc2ccccc2)cc1` (configuration not stated), the “Percent Effect” value is recorded as -26.87%.

For the compound `CCC(C)NC(=O)NCCC(=O)N1CCN(c2ccccn2)CC1` (configuration not stated), the “Percent Effect” value was -19.73%. Then `CO[C@@H]1CCN(Cc2cccc(C)n2)[C@@H]2CN(Cc3ccncc3)C[C@@H]21.O=C(O)C(F)(F)F.O=C(O)C(F)(F)F.O=C(O)C(F)(F)F.O=C(O)C(F)(F)F`, with 30.62%.

Take `CN1CCCCC1CCC(=O)NCCCn1ncc2ccccc21` (configuration not stated): the “Percent Effect” value was -37.16%. As for `COc1ccc(C(C)NC(=O)NCCc2ccc(C)nc2)c(OC)c1` (configuration not stated), the “Percent Effect” value was -63.03%. `CCc1nc(C(=O)N2CCOCC2)nn1-c1ccccc1Cl`: the “Percent Effect” value was -27.32%.
